Measurements from PubChem BioAssay (Tox21).
Inconclusive results are not listed. Entries that show only a call come without a potency. Calls of active or inactive are those of the source. The call rests on the fitted dose curve; in most records, active means well fitted cell-killing curve with a large enough effect in the repeat runs; inconclusive means weak or mixed curves; inactive means flat fitted curve, though single readings scatter.

Experiment: qHTS RealTime-Glo MT Cell Viability Assay in HepG2 cells - 32 hour (AID 1224877); further: nearly all actives have a fitted effect of over 55% in size
Conditions: RealTime-Glo luminescence; series mostly up to 76.8 µM
Source text: U.S. Tox21 Program National Center for Advancing Translational Sciences [NCATS] NIH Chemical Genomics Center [NCGC] U.S. Environmental Protection Agency [EPA] National Institutes of Environmental Health Sciences [NIEHS] National Toxicology Program [NTP] U.S. Food and Drug Administration [FDA] Tox21 Assay Overview: Measure of cell viability is critical in the cell-base assay. Analysis of cell viability is necessary for the characterization of cell responses to cytotoxic drugs and environmental stress. A RealTime-Glo MT Cell Viability Assay to monitor cell viability in real time of continues cell culture during 40 hours of compound treatment was used to screen Tox21 10K library compounds in HepG2 cells. The RealTime-Glo MT Cell Viability Assay is a nonlytic, homogeneous, bioluminescent method to measure cell viability in real time using a simple, plate-based method. The assay involves adding NanoLuc luciferase and a cell-permeant prosubstrate to cells in culture. Viable cells reduce the proprietary prosubstrate to generate a substrate for NanoLuc luciferase. This substrate diffuses from cells into the surrounding culture medium, where it is rapidly used by the NanoLuc Enzyme to produce a luminescent signal. The signal correlates with the number of viable cells, making the assay well suited for cytotoxicity studies.
Tox21 Assay Protocol Summary: The mixture of HepG2 cell suspension and reagents were dispensed at 600cells/6 ul/well in 1536-well tissue culture treated black solid bottom plates using a Multidrop dispenser. After the assay plates were incubated at a 37 C/5% CO2 incubator for 5 hours, 23 nL of compounds dissolved in DMSO, positive and negative controls was transferred to the assay plate by a pintool work station. The plates were incubated at 37 C for 40 hours. The luminescence intensity were measured at 0h, 8h, 16h, 24h, 32h and 40h time points using ViewLux plate reader during compound treatment.
Potency means the concentration at half of the fitted maximal effect.

**Q.** Which Potency does the source give for `Cc1cc(C)c(S(=O)(=O)O)cc1N=Nc1cc(S(=O)(=O)O)c2ccccc2c1O` here?
**A.** inactive

**Q.** For `O=C1Nc2cc(Cl)ccc2Oc2ccccc21`, which Potency is on record?
**A.** inactive

**Q.** For `CN1CCC(=C2c3ccccc3CCc3sccc32)CC1`, which Potency is on record?
**A.** inactive

**Q.** With `CC(C)(C)c1cc(CCC(=O)OCC(COC(=O)CCc2cc(C(C)(C)C)c(O)c(C(C)(C)C)c2)(COC(=O)CCc2cc(C(C)(C)C)c(O)c(C(C)(C)C)c2)COC(=O)CCc2cc(C(C)(C)C)c(O)c(C(C)(C)C)c2)cc(C(C)(C)C)c1O` as the compound, how does the Potency read?
**A.** inactive

**Q.** For `CCCCCCCCCCCCCCCBr`, which Potency is on record?
**A.** inactive

**Q.** Which Potency does the source give for `CCOC(=O)CC(C)C` here?
**A.** inactive

**Q.** With `O=C(O)/C=C/c1cnc[nH]1` as the compound, how does the Potency read?
**A.** inactive

**Q.** With `CCCCCCCCC(CO)CCCCCC` (stereo not given) as the compound, how does the Potency read?
**A.** inactive

**Q.** With `O=C(Cl)c1ccc([N+](=O)[O-])cc1` as the compound, how does the Potency read?
**A.** inactive

**Q.** With `N#CCc1cccc(C(F)(F)F)c1` as the compound, how does the Potency read?
**A.** inactive

**Q.** For `CCN1CCC[C@H]1CNC(=O)c1c(OC)ccc(Br)c1OC`, which Potency is on record?
**A.** inactive

**Q.** With `CC(C)c1ccc2c(C(C)C)cc(C(C)C)c(S(=O)(=O)O)c2c1` as the compound, how does the Potency read?
**A.** inactive

**Q.** With `Cc1ccc(O)c([C@H](CCN(C(C)C)C(C)C)c2ccccc2)c1` as the compound, how does the Potency read?
**A.** inactive

**Q.** Which Potency does the source give for `CCCCOC(O)CC` (stereo not given) here?
**A.** inactive

**Q.** With `CCCCCCc1ccc(N)cc1` as the compound, how does the Potency read?
**A.** inactive

**Q.** With `Nc1cnn([C@@H]2O[C@H](CO)[C@@H](O)[C@H]2O)c(=O)n1` as the compound, how does the Potency read?
**A.** inactive

**Q.** With `FC(F)(F)C(F)(F)C(F)(F)C(F)(F)C(F)(F)C(F)(F)CCI` as the compound, how does the Potency read?
**A.** inactive

**Q.** Which Potency does the source give for `CCCCOC(=O)/C=C\C(=O)OCCCC` here?
**A.** inactive

**Q.** Which Potency does the source give for `CC(=O)OCCc1ccccc1` here?
**A.** inactive

**Q.** With `CC[C@H](C)[C@@H](C(=O)O)n1sc2ccccc2c1=O` as the compound, how does the Potency read?
**A.** 49 µM (active)

**Q.** Which Potency does the source give for `COc1ccccc1OC(=O)Oc1ccccc1OC` here?
**A.** inactive

**Q.** For `CCCCCCCCCCCCCCC1CO1` (stereo not given), which Potency is on record?
**A.** inactive

**Q.** With `Cc1cccc(OCCOc2cccc(C)c2)c1` as the compound, how does the Potency read?
**A.** inactive

**Q.** For `Cc1ccc(C(N)=O)cc1N`, which Potency is on record?
**A.** inactive

**Q.** For `C=CCCCCCC`, which Potency is on record?
**A.** inactive

**Q.** With `CCCCOC(=O)c1ccccc1C(=O)OCC(CC)CCCC` (stereo not given) as the compound, how does the Potency read?
**A.** inactive

**Q.** With `O=C(Nc1ccccc1)OCC(CN1CCCCC1)OC(=O)Nc1ccccc1` (stereo not given) as the compound, how does the Potency read?
**A.** inactive

**Q.** Which Potency does the source give for `CC1(C)CCC(C)(C)c2cc(NC(=O)c3ccc(C(=O)O)cc3)ccc21` here?
**A.** inactive

**Q.** With `Cc1ccccc1N=Nc1ccc(N=Nc2c(O)ccc3ccccc23)c(C)c1` as the compound, how does the Potency read?
**A.** inactive

**Q.** For `C=C(C)C(=O)OCCOc1ccccc1`, which Potency is on record?
**A.** inactive

**Q.** With `CCN(CC)CCc1nc(-c2ccccc2)no1` as the compound, how does the Potency read?
**A.** inactive

**Q.** For `CC(=O)O[C@H]1C[C@@H]2CC[C@@H]3[C@H](CC[C@@]4(C)[C@H]3C[C@H]([N+]3(C)CCCCC3)[C@@H]4OC(C)=O)[C@@]2(C)C[C@@H]1N1CCCCC1`, which Potency is on record?
**A.** inactive

**Q.** Which Potency does the source give for `COc1ccc2[nH]c(S(=O)Cc3ncc(C)c(OC)c3C)nc2n1` (stereo not given) here?
**A.** inactive

**Q.** With `CC1=CC(=O)/C(=C(/C)O)C(=O)O1` as the compound, how does the Potency read?
**A.** inactive

**Q.** For `Cl/C(=C\n1cncn1)c1ccc(Cl)cc1Cl`, which Potency is on record?
**A.** inactive

**Q.** For `O=C(NS(=O)(=O)/C=C/c1cccs1)c1ccc(F)cc1Br`, which Potency is on record?
**A.** inactive

**Q.** For `O=CNc1ccccc1`, which Potency is on record?
**A.** inactive

**Q.** Which Potency does the source give for `CC/C(=C\C(=N/O)C(N)=O)C(C)[N+](=O)[O-]` (stereo not given) here?
**A.** inactive

**Q.** For `NC(N)=NN=C(/C=C/c1ccc([N+](=O)[O-])o1)/C=C/c1ccc([N+](=O)[O-])o1`, which Potency is on record?
**A.** 1.51 µM (active)

**Q.** With `CCOC(=S)SSC(=S)OCC` as the compound, how does the Potency read?
**A.** inactive
